Experiment [1] in a line: Counterscreen qHTS for small molecule stabilizers of the endoplasmic reticulum resident proteome: GLuc-NoTag assay (AID 1508627).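 Further: 0% = thapsigargin alone and -100% = DMSO vehicle control.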 Put shortly:
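SH-SY5Y cells stably expressing constitutively secreted GLuc without SERCaMP tag, exposed to compound for 19 hr, then to 100 nM thapsigargin for 4 hr at 37C. Medium luciferase was read by coelenterazine luminescence without lysis.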
In general terms: Counterscreens check selectivity or assay interference.

Experiment [2] is described as follows: Confirmatory qHTS for small molecule stabilizers of the endoplasmic reticulum resident proteome: Secreted ER Calcium Modulated Protein (SERCaMP) assay (AID 1508628). Further: on the % scale 0 is the no-effect control and ±100 the full control effect; nearly all actives have a fitted effect of over 40% in size. Put shortly: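 SH-SY5Y cells stably expressing GLuc-SERCaMP, treated 16 h with compound (primary 1.53, 7.67, 38.3 uM; confirmation 11 concentrations, up to 76.6 uM), then 100 nM thapsigargin for 4 h. Secreted Gaussia luciferase in medium read by coelenterazine luminescence.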
On the technique in general: Quantitative high-throughput screening tests each substance at several concentrations.

Experiment [3] is described as follows: Cell Viability qHTS for small molecule stabilizers of the endoplasmic reticulum resident proteome (AID 1508629).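 Further: human SH-SY5Y neuroblastoma cells carrying the GLuc-SERCaMP reporter; compound exposure about 46 h in total before the viability read; on the % scale 0 is the no-effect control and ±100 the full control effect.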 The note with it: cell viability counter-screen, 100 nM thapsigargin for final 4 h.
The target of experiment [4] is Glutathione peroxidase 1 (Homo sapiens) (UniProt P07203). Briefly: Primary qHTS Assay for Inhibitors of Recombinant Selenoprotein Glutathione Peroxidase 1 (GPX1) (AID 1845191). Further: on the % scale 0 is the no-effect control and ±100 the full control effect; nearly all actives have a fitted effect of over 65% in size. The method, boiled down:
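GR-coupled assay: compounds preincubated 30 min at room temperature with GPX1, then reaction started with CHP; final 10 nM GPX1, 1 mM GSH, 0.5 mM CHP, 0.5 mM NADPH, 100 nM GR, 0.01% BSA, pH 7.5 Tris buffer. NADPH fluorescence (340/450 nm) read at 0 and 15 min.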

The target of experiment [5] is Phospholipid hydroperoxide glutathione peroxidase GPX4 (Homo sapiens) (UniProt P36969). Description: Primary qHTS Assay for Inhibitors of Recombinant Selenoprotein Glutathione Peroxidase 4 (GPX4) (AID 1845192). Further: on the % scale 0 is the no-effect control and ±100 the full control effect; nearly all actives have a fitted effect of over 65% in size. The note with it: outcome: dose series up to 50 µM unless noted. The method, boiled down:
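GR-coupled assay: recombinant GPX4 preincubated 30 min with compound at room temperature; final 200 nM GPX4, 1 mM GSH, 0.5 mM cumene hydroperoxide, 0.5 mM NADPH, 100 nM GR, 0.01% BSA, pH 7.5 Tris. NADPH fluorescence (340/450 nm) read at 0 and 15 min.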

The target in experiment [6] is Lysosomal acid glucosylceramidase (Homo sapiens) (UniProt P04062). Description: Glucocerebrosidase-p2 (AID 348; in the data active means potency below about 10 µM; further: potency means the concentration at half of the fitted maximal effect). The note with it: purified GBA, blue fluorogenic substrate, 40 min. Put shortly:
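Compounds titrated from 0.6 nM upwards against 0.2 nM enzyme in pH 5.9 citric acid/KH2PO4, taurocholate, tween-20; blue fluorogenic substrate 80 uM, 40 min room temperature, stopped and read Ex 365/Em 440 for AC50.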

The nature of experiment [7]: AP1 Signaling Pathway (AID 357; active means well fitted curve in either direction with a large enough effect, not every such curve was filed as active; further: on the % scale 0 is the no-effect control and ±100 the full control effect). As to conditions: ME-180 AP-1-bla reporter, EGF-induced, beta-lactamase ratio, 5 h; at 7.69 µM (top of the series) unless noted. The method, boiled down: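 Read-out was the 460nm/530nm emission ratio (excitation 405nm) after CCF4 loading for 2.5 hours at room temperature. Cells carried an AP-1-driven beta-lactamase reporter, were stimulated with EC50 EGF plus compound for 5 hours, and AC50 values came from titrations.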

A short description of experiment [8]: NFAT Signaling Pathway (AID 444; active means well fitted curve in either direction with a large enough effect, not every such curve was filed as active;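 further: carbachol stimulus at about its EC50 of 1 µM final; on the % scale 0 is the no-effect control and ±100 the full control effect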). The note with it: Jurkat NFAT-bla M1, carbachol, beta-lactamase ratio, 5 h; at 7.69 µM (top of the series) unless noted. The method, boiled down:
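Jurkat cells with NFAT-driven β-lactamase reporter and co-expressed M1 receptor, stimulated with carbachol (final 1 uM, ~EC50), compound titration, 5 h at 37 °C. CCF4 loaded 1 h at RT; 460/530 nm ratio gave %activity and AC50.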

Experiment [9] in a line: Stat Signaling Pathway (AID 446; active means well fitted curve in either direction with a large enough effect, not every such curve was filed as active;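 further: ME-180 cervical cancer cells given 40 pM IL-6 alongside compound; SIE-controlled beta-lactamase reporter measured as 460/530 nm FRET emission ratio; on the % scale 0 is the no-effect control and ±100 the full control effect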). As to conditions: ME-180 SIE beta-lactamase reporter, IL-6 stimulated, 5 h; at 7.69 µM (top of the series) unless noted. Put shortly: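 Screening format detects activators and inhibitors alike: ME-180 SIE-bla cells stimulated at 40 pM IL-6 for 5 hrs with compound, then dual-emission beta-lactamase read at 405 nm excitation.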
Experiment [10] addresses Glucocorticoid receptor (Homo sapiens) (UniProt P04150). Description: GR-GFP Redistribution (AID 450;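 active means compounds whose dose series gives a full or clear partial fitted curve of increased nuclear translocation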; further: potency means the concentration at half of the fitted maximal effect). As to conditions: U2OS GR-GFP nuclear translocation, laser cytometry, 2 h.
For experiment [11] the target is unchanged. Briefly: GR-EFC Redistribution (AID 451; calls by dose curve; further: potency means the concentration at half of the fitted maximal effect). As to conditions: CHO-K1 GR-EFC translocation, beta-gal luminescence, 2 h. Put shortly:
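CHO-K1 cells expressing nuclear EA and GR-ED fragments of b-gal; compounds titrated up to 46 uM final, 2 h at 37 C. GR nuclear translocation read as complemented b-gal luminescence after 1 h RT detection.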

The target of experiment [12] is Mitogen-activated protein kinase 10 (Mus musculus) (UniProt Q61831). Briefly: JNK3 AlphaScreen Assay (AID 530; active means well fitted curve in either direction with a large enough effect, not every such curve was filed as active). The method, boiled down:
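Pre-activated (IL-1β/TNFα) JNK3 in HepG2 lysates phosphorylates biotin-GST-cJun(1-79), 10 uM ATP; anti-phospho-cJun(Ser73) AlphaScreen read at room temperature, pH 7.6 Tris buffer. Compounds pre-incubated 15 min as titrations.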
(Alpha assays give light when donor and acceptor beads are brought close together.)

The target in experiment [13] is Dual specificity protein kinase CLK4 (Homo sapiens) (UniProt Q9HAZ1). Briefly: qHTS Assay for Inhibitors of CDC-like Kinase 4 (Kinase-Glo Assay) (AID 1770). Further: on the % scale 0 is the no-effect control and ±100 the full control effect; nearly all actives have a fitted effect of over 65% in size. The method, boiled down: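 Substrate mix (RS peptide 100 uM, ATP 1 uM) dispensed, compound pinned in, then Clk4 added to 25 nM final. Incubated 4.5 h at RT; Kinase-Glo reagent added, luminescence read after 5 min.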

Experiment [14] has the same target. Briefly: qHTS Assay for Inhibitors of CDC-like Kinase 4 (ADP-Glo Assay) (AID 1771). Further: on the % scale 0 is the no-effect control and ±100 the full control effect; nearly all actives have a fitted effect of over 70% in size. The method, boiled down:
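Luminescence from ADP-Glo reports ADP produced by 25 nM Clk4 acting on 100 uM RS repeat peptide with 1 uM ATP over 1 hr at room temperature; residual ATP is depleted before ADP is converted to ATP for detection.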

For experiment [15] the target is unchanged. Briefly: qHTS Assay for Inhibitors of CDC-like Kinase 4 (ADP-FP Assay) (AID 1795).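 Further: recombinant human CLK4 phosphorylating RS repeat peptide at 1 µM ATP; on the % scale 0 is the no-effect control and ±100 the full control effect; nearly all actives have a fitted effect of over 60% in size.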 Put shortly:
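Clk4 6.25 nM; RS peptide 100 uM; ATP 1 uM; 25 mM Tris pH 7.5, 10 mM MgCl2; 1 h reaction. ADP detected via antibody/orange tracer FP displacement; TG003 positive control.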

Experiment [16] concerns the target Rap guanine nucleotide exchange factor 3 (Homo sapiens) (UniProt O95398). Description: Confirmatory qHTS for agonist of cAMP-regulated guanine nucleotide exchange factor 3 (EPAC1) (AID 1645881).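 Further: EPAC1 catalysed release of BODIPY-GDP from Rap1B seen as fluorescence loss; 100% = effect of cAMP agonist control; nearly all actives have a fitted effect of over 75% in size.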
Experiment [17] has as its target Rap guanine nucleotide exchange factor 4 (Homo sapiens) (UniProt Q8WZA2). Briefly: Confirmatory qHTS for agonist of cAMP-regulated guanine nucleotide exchange factor 4 (EPAC2) (AID 1645884).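 Further: nucleotide exchange releases bodipy-GDP from Rap1 and this lowers its fluorescence; on the % scale 0 is the no-effect control and ±100 the full control effect; nearly all actives have a fitted effect of over 65% in size.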
A short description of experiment [18]: qHTS Assay for Lipid Storage Modulators (AID 1519; calls by dose curve). The note with it: Drosophila S3 cells, BODIPY lipid droplet/cell ratio, laser cytometry, cells loaded with oleic acid. Put shortly:
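Cells seeded at 5,000 per well were treated with compounds over a concentration series and loaded with oleic acid (400 uM, as added). Lipid droplet fluorescence (488 nm excitation, 500-530 nm channel) was read by laser-scanning cytometry and normalized to 20 uM Triacsin C.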

SMILES strings stand for the structures. Inconclusive results are not listed. The source made the active and inactive calls. Unless noted, the call rests on the fitted dose curve; in most records, active means well fitted curve in the direction sought with a large enough effect; inconclusive means small, poorly fitted or top-dose-only effect, or another doubt; inactive means no such curve, though single readings can be large; an effect the other way counts as inactive or inconclusive.

Chain of Dual specificity protein kinase CLK4 (Homo sapiens) (Q9HAZ1 whole entry, looked up): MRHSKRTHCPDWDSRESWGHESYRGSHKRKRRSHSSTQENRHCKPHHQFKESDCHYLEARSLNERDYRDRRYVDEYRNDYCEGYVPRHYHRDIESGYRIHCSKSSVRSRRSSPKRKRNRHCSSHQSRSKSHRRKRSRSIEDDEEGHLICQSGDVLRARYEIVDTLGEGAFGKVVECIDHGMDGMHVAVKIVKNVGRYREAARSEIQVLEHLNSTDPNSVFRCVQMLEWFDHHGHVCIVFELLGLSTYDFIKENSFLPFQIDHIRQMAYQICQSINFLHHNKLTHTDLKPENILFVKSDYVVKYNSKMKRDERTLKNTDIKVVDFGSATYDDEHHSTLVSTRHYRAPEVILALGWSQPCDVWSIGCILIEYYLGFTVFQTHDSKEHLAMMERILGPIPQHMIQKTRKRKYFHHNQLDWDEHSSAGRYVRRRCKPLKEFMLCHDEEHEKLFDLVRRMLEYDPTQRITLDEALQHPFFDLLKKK
Chain of Glucocorticoid receptor (Homo sapiens) (P04150 whole entry, looked up): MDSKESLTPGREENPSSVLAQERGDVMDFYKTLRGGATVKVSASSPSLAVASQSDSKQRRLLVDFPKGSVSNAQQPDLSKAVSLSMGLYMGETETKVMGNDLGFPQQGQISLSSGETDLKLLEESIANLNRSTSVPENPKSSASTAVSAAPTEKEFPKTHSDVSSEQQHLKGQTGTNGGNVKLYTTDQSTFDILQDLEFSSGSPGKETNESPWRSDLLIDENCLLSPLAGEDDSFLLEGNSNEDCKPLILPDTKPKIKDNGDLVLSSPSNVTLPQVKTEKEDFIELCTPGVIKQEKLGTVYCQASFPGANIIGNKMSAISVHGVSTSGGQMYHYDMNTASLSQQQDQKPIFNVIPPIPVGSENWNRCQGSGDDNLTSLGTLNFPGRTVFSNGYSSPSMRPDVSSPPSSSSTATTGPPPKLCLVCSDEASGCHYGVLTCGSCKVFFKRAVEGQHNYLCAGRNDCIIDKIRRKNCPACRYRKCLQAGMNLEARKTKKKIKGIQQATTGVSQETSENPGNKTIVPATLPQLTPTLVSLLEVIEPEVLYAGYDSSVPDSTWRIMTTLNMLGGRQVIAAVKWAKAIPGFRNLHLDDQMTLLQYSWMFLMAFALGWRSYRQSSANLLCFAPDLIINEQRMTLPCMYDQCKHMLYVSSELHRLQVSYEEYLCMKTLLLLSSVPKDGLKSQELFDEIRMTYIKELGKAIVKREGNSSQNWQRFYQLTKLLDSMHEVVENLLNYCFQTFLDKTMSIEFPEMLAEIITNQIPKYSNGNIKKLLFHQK
Chain of Glutathione peroxidase 1 (Homo sapiens) (P07203 whole entry, looked up): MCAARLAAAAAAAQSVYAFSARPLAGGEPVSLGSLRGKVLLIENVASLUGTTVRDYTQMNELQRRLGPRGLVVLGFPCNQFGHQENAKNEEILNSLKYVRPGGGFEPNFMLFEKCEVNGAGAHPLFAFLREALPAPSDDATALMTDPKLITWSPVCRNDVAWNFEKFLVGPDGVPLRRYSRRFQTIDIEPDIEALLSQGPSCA
Chain of Rap guanine nucleotide exchange factor 3 (Homo sapiens) (O95398 whole entry, looked up): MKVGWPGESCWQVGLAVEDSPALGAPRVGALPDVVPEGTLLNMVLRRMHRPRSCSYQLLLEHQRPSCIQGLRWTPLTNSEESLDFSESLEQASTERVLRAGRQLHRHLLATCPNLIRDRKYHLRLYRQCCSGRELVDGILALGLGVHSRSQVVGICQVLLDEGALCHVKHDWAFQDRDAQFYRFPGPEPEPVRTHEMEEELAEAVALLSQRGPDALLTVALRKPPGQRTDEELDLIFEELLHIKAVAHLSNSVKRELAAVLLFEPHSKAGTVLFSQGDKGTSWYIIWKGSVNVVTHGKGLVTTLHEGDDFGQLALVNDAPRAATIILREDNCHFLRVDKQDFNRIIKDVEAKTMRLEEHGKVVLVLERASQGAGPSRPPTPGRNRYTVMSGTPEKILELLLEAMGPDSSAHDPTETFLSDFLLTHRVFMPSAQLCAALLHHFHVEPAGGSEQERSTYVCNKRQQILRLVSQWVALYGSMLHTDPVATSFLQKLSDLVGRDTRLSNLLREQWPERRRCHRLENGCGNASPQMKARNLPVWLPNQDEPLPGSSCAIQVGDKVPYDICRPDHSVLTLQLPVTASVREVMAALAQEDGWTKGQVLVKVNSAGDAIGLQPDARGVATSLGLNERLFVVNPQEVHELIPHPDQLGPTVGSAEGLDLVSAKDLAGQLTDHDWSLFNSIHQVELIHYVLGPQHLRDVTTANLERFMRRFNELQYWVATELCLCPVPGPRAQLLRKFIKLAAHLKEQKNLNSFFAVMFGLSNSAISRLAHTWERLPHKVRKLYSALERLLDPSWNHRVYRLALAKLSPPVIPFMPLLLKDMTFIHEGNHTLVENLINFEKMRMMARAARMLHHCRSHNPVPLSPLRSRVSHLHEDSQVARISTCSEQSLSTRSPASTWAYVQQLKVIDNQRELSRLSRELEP
Chain of Lysosomal acid glucosylceramidase (Homo sapiens) (P04062 whole entry, looked up): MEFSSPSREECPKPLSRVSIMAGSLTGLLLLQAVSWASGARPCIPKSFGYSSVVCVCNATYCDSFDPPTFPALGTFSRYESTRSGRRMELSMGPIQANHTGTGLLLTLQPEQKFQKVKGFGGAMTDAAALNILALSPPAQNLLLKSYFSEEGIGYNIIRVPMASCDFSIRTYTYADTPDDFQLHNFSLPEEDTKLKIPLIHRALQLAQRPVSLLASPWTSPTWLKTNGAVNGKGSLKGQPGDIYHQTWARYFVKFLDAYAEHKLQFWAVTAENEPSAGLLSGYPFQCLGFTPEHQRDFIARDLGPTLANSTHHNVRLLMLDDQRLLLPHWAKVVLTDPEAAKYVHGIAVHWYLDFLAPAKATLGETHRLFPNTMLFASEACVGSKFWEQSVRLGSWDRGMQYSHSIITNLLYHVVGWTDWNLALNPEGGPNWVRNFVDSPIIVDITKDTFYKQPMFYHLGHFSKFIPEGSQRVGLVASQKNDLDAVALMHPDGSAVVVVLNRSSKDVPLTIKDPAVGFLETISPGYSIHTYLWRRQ
Chain of Rap guanine nucleotide exchange factor 4 (Homo sapiens) (Q8WZA2 whole entry, looked up): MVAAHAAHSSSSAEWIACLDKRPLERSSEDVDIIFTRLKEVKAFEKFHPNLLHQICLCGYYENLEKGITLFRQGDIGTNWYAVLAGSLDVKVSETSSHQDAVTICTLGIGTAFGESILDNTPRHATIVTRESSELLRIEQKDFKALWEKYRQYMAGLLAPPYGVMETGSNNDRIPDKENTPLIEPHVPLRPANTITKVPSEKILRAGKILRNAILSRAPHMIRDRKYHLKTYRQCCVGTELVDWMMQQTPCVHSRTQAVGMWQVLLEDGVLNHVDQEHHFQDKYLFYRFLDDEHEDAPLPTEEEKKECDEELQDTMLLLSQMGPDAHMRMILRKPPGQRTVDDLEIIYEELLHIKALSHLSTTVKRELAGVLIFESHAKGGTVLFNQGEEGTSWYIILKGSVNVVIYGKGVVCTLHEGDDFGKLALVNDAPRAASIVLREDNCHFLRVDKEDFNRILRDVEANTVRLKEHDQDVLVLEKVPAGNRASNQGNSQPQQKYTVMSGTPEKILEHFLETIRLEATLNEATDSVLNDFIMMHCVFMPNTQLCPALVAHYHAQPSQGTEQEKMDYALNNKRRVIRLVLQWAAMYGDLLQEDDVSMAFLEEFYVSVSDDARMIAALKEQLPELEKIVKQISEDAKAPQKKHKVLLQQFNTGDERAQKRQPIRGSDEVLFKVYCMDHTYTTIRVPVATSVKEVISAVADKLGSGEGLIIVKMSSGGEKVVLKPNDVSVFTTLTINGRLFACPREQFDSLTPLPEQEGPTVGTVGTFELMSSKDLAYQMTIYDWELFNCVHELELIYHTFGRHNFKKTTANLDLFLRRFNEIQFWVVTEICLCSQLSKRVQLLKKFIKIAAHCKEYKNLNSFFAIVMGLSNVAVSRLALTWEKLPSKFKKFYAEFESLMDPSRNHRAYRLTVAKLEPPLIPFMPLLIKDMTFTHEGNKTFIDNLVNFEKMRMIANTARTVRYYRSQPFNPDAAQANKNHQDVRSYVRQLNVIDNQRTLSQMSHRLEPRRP
Chain of Phospholipid hydroperoxide glutathione peroxidase GPX4 (Homo sapiens) (P36969 whole entry, looked up): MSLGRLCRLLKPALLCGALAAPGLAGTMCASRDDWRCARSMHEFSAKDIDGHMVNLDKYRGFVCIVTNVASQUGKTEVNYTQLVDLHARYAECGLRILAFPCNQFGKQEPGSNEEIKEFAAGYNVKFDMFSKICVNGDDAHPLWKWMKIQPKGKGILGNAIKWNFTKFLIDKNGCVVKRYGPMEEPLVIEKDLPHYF

With `OC[C@H]1NC[C@@H](O)[C@@H](O)[C@@H]1O`, the Potency result in [1], in experiment [2], in experiment [4] and in [5] was “inactive” each time. Besides, in experiment [3], the max response is 8.42% (inactive).

As for `Cc1ccccc1-c1nccc(Nc2ccc(F)cc2)n1`, the Potency was > 11.4 µM (inactive) in experiment [6], > 46 µM (inactive) in experiment [10] and > 46 µM (inactive) in [11]. Moreover, the activity change, negative = inhibition was -8.14% (inactive) in experiment [7] and -3.97% (inactive) in experiment [8]. The activity, negative = inhibition in experiment [9] was -11% (inactive). Besides, the call in experiment [12], in [16] and in experiment [17] was inactive. In addition, the Potency entry in [13], in experiment [14], in experiment [15], in [1] and in experiment [2] was “inactive” in each case.

Turning to `CN1CCN(c2ncc3nc(-c4cc(F)cc(F)c4)c(=O)n(-c4ccccc4)c3n2)CC1`, the Potency is > 9.22 µM (inactive) in [10] and > 46 µM (inactive) in experiment [11]. Moreover, the call in experiment [12] was inactive. Moreover, the activity change, negative = inhibition in experiment [18] (at 57.5 µM (top of the series)) is 2.22% (inactive). In addition, the max response in [18] (measured here: cell count channel max response) was found to be 13.7%; in [18] (measured here: lipid channel max response), 14.9%. For the same molecule, the Potency entry in [1] and in experiment [2] was “inactive” throughout.

The values above are taken from PubChem BioAssay (NCATS).
